Source: PubChem
Rows were chosen to be rich in hits. Some 10% of all compounds tested hit in one or more screens of this group.
HP1b chromo inh: blocks HP1-beta chromodomain binding to methylated histone tails. P83916. AlphaScreen HP1-beta / biotin-H3K9me3 peptide binding. Potency, µM (titrated, usually from 114 µM), inactives show top-dose activity change, negative = inhibition, usual class: inhibitors. 0.56% of 390,000 active. AID 540317; also: nearly all actives have a fitted effect of over 70% in size
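Compound inhibition of the preformed complex between 50 nM HP1-beta and 50 nM biotinylated H3K9me3 peptide was read by AlphaScreen. Buffer was PBS pH 7.4 with 0.01% Tween-20. Incubations ran 30 min at room temperature, with 10 ug/mL donor/acceptor beads.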
JMJD2A Tudor: JMJD2A Tudor domain (human) inhibition | O75164 | AlphaScreen JMJD2A-Tudor / H3K4me3 peptide binding | Potency, µM (series often up to 114 µM), inactives show at the top dose activity change, negative = inhibition, usual class: inhibitors | 4.4% of 390,000 active | AID 504339; also: % is scaled to controls: 0 for no effect and ±100 for the full control effect; nearly all actives have a fitted effect of over 50% in size
BAZ2B inh: BAZ2B (human) inhibition; AlphaScreen BAZ2B-H3K14Ac peptide displacement; Q9UIF8; AID 504333; 4.4% of 360,000 active; Potency, µM (titrated, usually from 114 µM), for the others: top-dose activity change, negative = inhibition, hits mostly inhibitors; also: % is scaled to controls: 0 for no effect and ±100 for the full control effect; nearly all actives have a fitted effect of over 60% in size
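AlphaScreen displacement of biotin-H3(5-23)K14Ac peptide (50 nM final) from BAZ2B (50 nM final) in PBS pH 7.4, 0.01% Tween-20; complex preformed 30 min RT, then compounds (top 110 uM) 30 min RT, beads 20 min dark.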
GLS inh: glutaminase GLS (human) inhibition | O94925 | GLS enzymatic activity, qHTS titration | Potency, µM (highest dose often 45.5 µM), inactives show at the top dose activity change, negative = inhibition, hits mostly inhibitors | 0.21% of 410,000 active | AID 624170; also: % is scaled to controls: 0 for no effect and ±100 for the full control effect
Target sequence (O94925 whole entry, looked up): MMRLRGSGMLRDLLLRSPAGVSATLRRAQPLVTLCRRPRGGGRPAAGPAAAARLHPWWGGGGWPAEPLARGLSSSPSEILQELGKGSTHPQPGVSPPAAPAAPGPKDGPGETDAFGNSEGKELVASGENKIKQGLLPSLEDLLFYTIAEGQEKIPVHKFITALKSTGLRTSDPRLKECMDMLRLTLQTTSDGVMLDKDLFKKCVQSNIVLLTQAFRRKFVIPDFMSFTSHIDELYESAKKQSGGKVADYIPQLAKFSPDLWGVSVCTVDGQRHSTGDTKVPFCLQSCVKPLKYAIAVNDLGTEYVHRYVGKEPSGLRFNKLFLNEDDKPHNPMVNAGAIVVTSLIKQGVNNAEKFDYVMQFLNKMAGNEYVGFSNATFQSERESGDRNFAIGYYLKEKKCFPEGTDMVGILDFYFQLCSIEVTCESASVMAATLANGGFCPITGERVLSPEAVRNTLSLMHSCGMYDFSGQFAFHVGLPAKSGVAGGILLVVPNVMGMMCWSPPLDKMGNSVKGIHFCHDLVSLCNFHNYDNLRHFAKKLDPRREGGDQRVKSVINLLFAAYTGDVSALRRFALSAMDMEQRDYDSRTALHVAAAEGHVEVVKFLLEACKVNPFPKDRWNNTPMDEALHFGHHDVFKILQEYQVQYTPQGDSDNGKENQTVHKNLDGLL
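hKGA in 45 mM KH2PO4 pH 8.2, 0.02% Tween-20 with pin-transferred compounds; 1 mM L-glutamine (stock) plus glutamate oxidase/HRP/Amplex Red coupling added. Fluorescence read initially and after 30 min at RT.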
G9a block: blocks human histone lysine methyltransferase G9a; 8.8% of 350,000 active; Q96KQ7; Potency, µM (titrated, usually from 102 µM), without a hit: top-dose activity, negative = inhibition, most hits filed as inhibitors; AID 504332; G9a H3K9 monomethylation, AlphaScreen, 2 h; also: % is scaled to controls: 0 for no effect and ±100 for the full control effect; nearly all actives have a fitted effect of over 75% in size
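Signal arises when biotinylated H3K9 peptide, once monomethylated, bridges streptavidin donor and antibody-captured acceptor beads. Enzyme at 20 nM was preincubated 15 min with test compounds; peptide 500 nM and SAM 20 uM then reacted for 2 h.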
* marks the source's active call; other numbers are inactive results; ! = repeats disagree; [ ] = remark or other dose. Calls follow the shape of the dose curve; as a rule, active = well fitted curve in the direction sought with a large enough effect; inconclusive = small, poorly fitted or top-dose-only effect, or another doubt; inactive = no such curve, though single readings can be large; an effect the other way counts as inactive or inconclusive. Potency is read from the fitted curve at half-maximal effect.

Screening CNC(=O)CSc1nc2cc(S(=O)(=O)Nc3ccc(OC)cc3)ccc2o1 returned HP1b chromo inh 11%, JMJD2A Tudor -10% and GLS inh 17%.
Screening CCOc1cc(N2CCOCC2)c(OCC)cc1NC(=O)CCC1CCCC1 returned HP1b chromo inh 4%, JMJD2A Tudor -24%, BAZ2B inh -34%, GLS inh 28% and G9a block -4%[59 µM].
For NC(Cc1ccc2nsnc2c1)C(=O)O (centres undefined) the results were HP1b chromo inh -9%, JMJD2A Tudor 2.2µM* and GLS inh 3%.
`CN(CC(=O)Nc1ccccc1Br)CC(=O)Nc1ccccc1-c1ccccc1` gave HP1b chromo inh 34%, JMJD2A Tudor -22%, BAZ2B inh 5%, GLS inh -4% and G9a block 44%[12.7 µM].
CC(C(=O)Nc1ccccc1C(=O)N1CCOCC1)N(c1ccccc1)S(C)(=O)=O (centres undefined) was read as HP1b chromo inh inconclusive, JMJD2A Tudor 40µM*, BAZ2B inh 0%, GLS inh 24% and G9a block -4%[59 µM].
Screening CC(=O)N1c2ccc(S(=O)(=O)NCCC(=O)N3CCCC(C)C3)cc2CC1C (centres undefined) returned HP1b chromo inh 24%, JMJD2A Tudor inconclusive, BAZ2B inh -2%, GLS inh 2% and G9a block 9%[59 µM].
Screening OCCc1c[nH]c2ccccc12 returned HP1b chromo inh 17%, JMJD2A Tudor -8%, BAZ2B inh -8%, GLS inh 22% and G9a block 1%[12.7 µM].
`CN(CCO)c1ccc(C(C(=O)c2ccccc2)c2ccc(N(C)CCO)cc2)cc1` gave HP1b chromo inh inconclusive, JMJD2A Tudor 45µM*, BAZ2B inh 45µM*, GLS inh 32% and G9a block 4%[2.33 µM].
C=CCOc1nc2sc(C)c(C)c2c(=O)n1-c1ccccc1 was read as HP1b chromo inh 38%, JMJD2A Tudor 0%, BAZ2B inh -25%, GLS inh -5% and G9a block 36%[59 µM].
CCN(CC)c1ccc(NC(=O)C2CCN(c3nnc(-n4cccc4)s3)CC2)c(C)c1 was read as HP1b chromo inh 16%, JMJD2A Tudor -19%, BAZ2B inh 2%[57.1 µM], GLS inh 17% and G9a block 4µM*.
Screening O=C(Cn1c(=O)n(Cc2ccco2)c(=O)c2c3c(sc21)CCCCC3)c1ccccc1 returned HP1b chromo inh 2%, JMJD2A Tudor inconclusive, BAZ2B inh -35%, GLS inh -11% and G9a block -3%[59 µM].
Screening Cc1cc(C)c(-c2csc(NC(=O)C3=NN(c4ccccc4)C(=O)CC3)n2)c(C)c1 returned HP1b chromo inh 39%, JMJD2A Tudor -26%, BAZ2B inh -6%, GLS inh -9% and G9a block 28µM*.
COc1ccccc1NC(=O)/C=C\c1ccco1 was read as HP1b chromo inh -1%, JMJD2A Tudor -31%, BAZ2B inh inconclusive, GLS inh -11% and G9a block 40µM*.
Cc1sc2nc(C3CC3)nc(N3CCN(C(=O)c4ccc(Cl)cc4)CC3)c2c1C was read as HP1b chromo inh 16%, JMJD2A Tudor 45µM*, BAZ2B inh inconclusive, GLS inh -6% and G9a block 45µM*.
Screening COc1ccc(CC(=O)NNC(=O)c2cnccn2)cc1 returned HP1b chromo inh 31%, JMJD2A Tudor -8%, BAZ2B inh 4%, GLS inh 4% and G9a block 7.9µM*.
CCOC(=O)C1=CN(Cc2cccc(-c3cccnc3)c2)S(=O)(=O)N(C)C1C (centres undefined) was read as HP1b chromo inh 46%, JMJD2A Tudor -17% and GLS inh 4%.
